Assay results: PubChem BioAssay AID449762 (Southern Research Specialized Biocontainment Screening …, 2010)
The campaign covered roughly 330,000 compounds. About 1,900 (0.58%) were called active. Inconclusive results (about 4%) are left out. No stated cut-off is given here; in the data, inconclusive means inhibition above about 70% without an active follow-up result; inactive means below that. The list is a sample of the results. Measured potencies and affinities stand elsewhere.

Assay: M. tuberculosis growth inhibition, HTS (AID 449762);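 further: bacterial growth assessed after seven days of incubation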
Details: M. tuberculosis H37Rv growth inhibition, 7H9 media; at 25 µM; stronger effect = higher value
For CCC(C)(C)NC(=O)C(c1ccncc1)N(C(=O)c1sc(C)nc1C)c1ccc(C)cc1 (stereo not given), the inhibition was 3.84% (inactive).
For COc1cc(/C=N\NC(=O)c2ccc(Cl)cc2)ccc1Oc1ccc([N+](=O)[O-])cn1, the inhibition was -6.52% (inactive).
In the case of Cc1cccc(-n2c(N)c(-c3nc4ccccc4n3C)c3nc4ccccc4nc32)c1, the inhibition is reported as 1.57% (inactive).
In the case of Cc1nc2ccccc2n1CCc1ccccc1, the inhibition is reported as -2.95% (inactive).
For CNC(=O)CS(=O)(=O)CC(=O)Nc1cc(OC(C)C)c(Cl)cc1Cl, the inhibition was -5.55% (inactive).
For O=C(OC(C(=O)Nc1ccc(Cl)c(C(F)(F)F)c1)c1ccccc1)C1=COCCO1 (stereo not given), the inhibition was 45.5% (inactive).
With COC(=O)CCC(=O)Nc1nccs1 the inhibition was 5.49% (inactive).
With O=C(Cc1ccccc1)Nc1nccs1 the inhibition was -6.19% (inactive).
In the case of CCn1c(SCC(=O)Nc2nc(C)c(C)s2)nnc1-c1cccnc1, the inhibition is reported as -1.86% (inactive).
In the case of CC1=NC(C(F)(F)F)(C(F)(F)F)C(C#N)=C(C)N1, the inhibition is reported as -4.27% (inactive).
With C=CCn1cccc(C(=O)Nc2ccc(SC)cc2)c1=O the inhibition was -0.65% (inactive).
For O=C(c1cccc(Cl)c1)c1nn(-c2ccccc2)c(=O)cc1C(F)(F)F, the inhibition was -1.58% (inactive).
With O=C(c1ccccc1)c1nn(-c2ccccc2)c(=O)cc1C(F)(F)F the inhibition was 13.9% (inactive).
In the case of CCCCNC(=O)c1c(C)cc(=O)oc1C, the inhibition is reported as -6.73% (inactive).
In the case of Oc1ccccc1C1Nc2cccc3cccc(c23)N1, the inhibition is reported as 6.02% (inactive).
For Clc1cccc(Cl)c1C1Nc2cccc3cccc(c23)N1, the inhibition was 14.4% (inactive).
In the case of O=C(CSc1nnnn1-c1ccc(F)cc1F)Nc1ccccc1F, the inhibition is reported as -0.25% (inactive).
With CC(=O)NC1=NN(C(C)=O)C(c2ccc(F)cc2)S1 (stereo not given) the inhibition was -2.18% (inactive).
In the case of Cc1onc(-c2ccccc2)c1C(=O)NCc1cccnc1, the inhibition is reported as -1.76% (inactive).
In the case of Cc1cc(=O)oc(C)c1C(=O)NCc1cccnc1, the inhibition is reported as -7.02% (inactive).
For COc1ccc(-c2cc(C(=O)N/N=C(\C)c3cccnc3)c3cc(C)ccc3n2)cc1OC, the inhibition was -3% (inactive).
For CCc1nnc(NC(=O)c2ccc(S(=O)(=O)N3CCCC3)cc2)s1, the inhibition was -0.36% (inactive).
With [O-][n+]1ccccc1SCc1ccccc1 the inhibition was -3.14% (inactive).
With O=C(CSc1cccc[n+]1[O-])N1CCCCCC1 the inhibition was -7.02% (inactive).
With CN(C(=O)CSc1cccc[n+]1[O-])c1ccccc1 the inhibition was -7.05% (inactive).
With O=C(O)CSc1cccc[n+]1[O-] the inhibition was -0.1% (inactive).
In the case of CN(C(=O)CS(=O)(=O)c1cn(CC(=O)N2CCCCC2)c2ccccc12)c1ccccc1, the inhibition is reported as -2.32% (inactive).
With O=C(O)C1(P(=O)(c2ccccc2)c2ccccc2)CCCC1 the inhibition was 0.37% (inactive).
For CN(C)CCCNC(=S)N(CCCO)Cc1cc2cc3c(cc2[nH]c1=O)OCO3, the inhibition was 4.05% (inactive).
For COc1ccc(C(CCN2CCN(c3ccccc3)CC2)c2c(OC)cc(OC)c3c(-c4ccccc4)cc(=O)oc23)cc1 (stereo not given), the inhibition was -5.41% (inactive).
With COc1cc(C(CCN2CCCC2)c2c(OC)cc(OC)c3c(-c4ccccc4)cc(=O)oc23)cc(OC)c1OC (stereo not given) the inhibition was 56.2% (inactive).
In the case of COc1ccc(N2C(=O)NC(NS(=O)(=O)c3ccccc3)(C(F)(F)F)C2=O)cc1 (stereo not given), the inhibition is reported as -5.61% (inactive).
In the case of CNC(=O)COC(=O)c1cc(=O)[nH]c2ccccc12, the inhibition is reported as -5.4% (inactive).
For Cc1c2cnn(CC(=O)Nc3cccc(C(F)(F)F)c3)c(=O)c2c(C)n1Cc1ccccc1F, the inhibition was -1.26% (inactive).
For O=C(CN1CCOc2ccccc21)N1CCCC1, the inhibition was -8.18% (inactive).
In the case of O=C(CN1C(=O)COc2ccccc21)N1CCCC1, the inhibition is reported as -0.99% (inactive).
In the case of CC(C)c1ccc(NC2CCCN(C(=O)CCN3CCOCC3)C2)cc1 (stereo not given), the inhibition is reported as 7.93% (inactive).
In the case of O=C(Nc1nc(-c2cc(Cl)sc2Cl)cs1)c1ccccc1, the inhibition is reported as -8.95% (inactive).
With O=C(Nc1nc(-c2cc(Cl)sc2Cl)cs1)c1ccc(Br)s1 the inhibition was 1.67% (inactive).
In the case of CCC1CCCCN1C(=O)c1noc(C(C)C)c1[N+](=O)[O-] (stereo not given), the inhibition is reported as 3.49% (inactive).
For CC12CC3(C)CC(C)(C1)CC(C(N)=O)(C2)C3, the inhibition was -0.48% (inactive).
With COc1ccccc1NC(=O)CSCc1cc(=O)n2ccsc2n1 the inhibition was 3.56% (inactive).
In the case of CCN(CCNCC(O)COCc1ccc(Cl)cc1)c1cccc(C)c1 (stereo not given), the inhibition is reported as 57% (inactive).
For Cc1ccc(C(C)C)c(OCC(O)CNC2CCCC2)c1 (stereo not given), the inhibition was 9.04% (inactive).
For Cc1ccc(S(=O)(=O)Cc2ccc(C(=O)NCCCN3CCN(C)CC3)o2)cc1, the inhibition was -20.7% (inactive).
In the case of O=C(Cn1c2ccc(F)cc2c2nc3n(c(=O)c21)CCS3)N1CCCC1, the inhibition is reported as -4.92% (inactive).
In the case of CCN(CC)S(=O)(=O)c1cccc(-c2csc(C)n2)c1, the inhibition is reported as -1.32% (inactive).
For COc1ccc(/C=N/Nc2nnc(C)n2N)cc1OC, the inhibition was 54.6% (inactive).
In the case of COc1cc(/C=N\Nc2nncn2N)ccc1OC(C)=O, the inhibition is reported as -2.67% (inactive).
For Cc1cccc(C)c1-n1nnnc1SCSc1nnnn1-c1c(C)cccc1C, the inhibition was -0.17% (inactive).
For Cc1ccc(C)c(N2C(=O)CC(N3CCN(Cc4ccc5c(c4)OCO5)CC3)C2=O)c1 (stereo not given), the inhibition was -6.64% (inactive).
With O=c1/c(=C\c2ccc(O)cc2)sc2nc(-c3ccccc3)c(-c3ccccc3)n12 the inhibition was -4.61% (inactive).
For CCOC(=O)C1=C(C)N=c2s/c(=C\c3ccc(OCC(=O)O)cc3)c(=O)n2C1c1ccccc1 (stereo not given), the inhibition was -2.68% (inactive).
With COc1cccc(CN(C)C(=O)/C=C/c2ccc(S(=O)(=O)N3CCCCCC3)cc2)c1 the inhibition was 4.38% (inactive).
In the case of Cc1cc(=O)oc2ccc(OCC(=O)N3CCc4ccccc43)cc12, the inhibition is reported as -7.76% (inactive).
For COc1ccc(N/C(N)=N/c2nc(C)cc(=O)[nH]2)cc1, the inhibition was 4.61% (inactive).
In the case of Cc1cc(=O)[nH]c(N=N/C(=N/Nc2ccccc2C)c2ccccc2)n1, the inhibition is reported as 68.7% (inactive).
For CCOc1ccccc1/C=N/Nc1ccc(Cl)nn1, the inhibition was 13.2% (inactive).
In the case of Oc1ccc(/C=N/Nc2ccc(Cl)nn2)c(O)c1O, the inhibition is reported as -6.06% (inactive).
With C/C(=N\NC(N)=O)c1ccc(Cl)s1 the inhibition was -8.77% (inactive).
In the case of C/C(=N\NC(=S)NCc1ccccc1)c1ccc(Cl)s1, the inhibition is reported as -0.65% (inactive).
In the case of Cc1cccc(N(C)S(=O)(=O)c2c(C)noc2C)c1, the inhibition is reported as 2.4% (inactive).
For C/C(CC(=O)Nc1ccccn1)=N\NC(=O)c1ccccc1O, the inhibition was -3.57% (inactive).
For O=C(Nc1ccc2oc(-c3ccc(Cl)c(Cl)c3)nc2c1)c1ncn[nH]1, the inhibition was 50.6% (inactive).
With O=C(Nc1ccc2oc(-c3cccc4ccccc34)nc2c1)c1ncn[nH]1 the inhibition was 9.87% (inactive).
In the case of CC(=O)N(C(C)=O)c1c(C#N)c(C)n(-c2ccccc2)c1C(=O)c1ccccc1, the inhibition is reported as -0.27% (inactive).
For CCCC(=O)c1ccc(-c2ccccc2)cc1, the inhibition was 1.42% (inactive).
In the case of Cc1ccc2nc(NC(=O)CN3C(=O)NC4(CCCCC4)C3=O)sc2c1, the inhibition is reported as 5.87% (inactive).
For COc1ccccc1NS(=O)(=O)c1cc(C(=O)NCCC(C)C)ccc1F, the inhibition was 16.6% (inactive).
For CC(C)CCOCc1nc2sc3c(c2c(=O)[nH]1)CCC(C)C3 (stereo not given), the inhibition was -5.2% (inactive).
With CCOC(=O)c1nc2sc3c(c2c(=O)[nH]1)CCCC3 the inhibition was 2.32% (inactive).
With COC(=O)C1CCN(c2nc3ccccc3nc2C(C#N)C(=O)OCC(C)C)CC1 (stereo not given) the inhibition was -4.17% (inactive).
With COc1ccccc1NS(=O)(=O)c1cccc(NC(=O)C2CC2)c1 the inhibition was -4.5% (inactive).
In the case of COc1cc(OC)c(C#N)c(S(=O)(=O)Cc2ccccc2)c1, the inhibition is reported as -8.56% (inactive).
For O=[N+]([O-])c1ccc(OS(=O)(=O)Cc2ccccc2)cc1, the inhibition was 4.45% (inactive).
In the case of O=C(CS(=O)(=O)c1cn(CC(=O)N2CCCC2)c2ccccc12)Nc1ccccc1F, the inhibition is reported as 2.67% (inactive).
For Cc1c(C(c2ccc(F)cc2)c2c(C)n(C)n(-c3ccccc3)c2=O)c(=O)n(-c2ccccc2)n1C, the inhibition was 5.49% (inactive).
For OCCOCCn1c(C(CO)Nc2nc(-c3ccc(F)cc3)cs2)nc2ccccc21 (stereo not given), the inhibition was 6.37% (inactive).
With COc1ccc(-c2csc(NC(CO)c3nc4ccccc4n3Cc3ccc(C)cc3)n2)cc1 (stereo not given) the inhibition was 25.6% (inactive).
For Cc1ccc(NCc2nc(SCC(=O)Nc3ccccc3)n[nH]2)cc1, the inhibition was -2.62% (inactive).
In the case of COc1ccc(NC(=O)C(C)NS(=O)(=O)c2ccc(NC(C)=O)cc2)cc1Cl (stereo not given), the inhibition is reported as -1.73% (inactive).
With COc1ccc(NC(=O)C(C)NS(=O)(=O)c2ccccc2)cc1Cl (stereo not given) the inhibition was -8.72% (inactive).
In the case of COc1ccc(CCN=C(N)NS(=O)(=O)c2ccc(C)cc2)cc1OC, the inhibition is reported as -1.62% (inactive).
For CCc1ccc(C2c3[nH]c4ccccc4c3CCN2C(=O)c2cc[n+]([O-])cc2)cc1 (stereo not given), the inhibition was -3.85% (inactive).
For Cc1ccccc1C1c2[nH]c3ccccc3c2CCN1C(=O)c1ccc(=O)n(C)n1 (stereo not given), the inhibition was 53.9% (inactive).
With COc1cc(N/C=C(\C(C)=O)c2ccccc2)cc(OC)c1 the inhibition was 4.79% (inactive).
In the case of O=C(Nc1ccc(OCc2ccccc2)cc1)c1ccccc1, the inhibition is reported as -2.87% (inactive).
With COc1ccc(CCNCC(=O)Nc2ccc(OC(F)F)cc2)cc1 the inhibition was -4.99% (inactive).
In the case of CCCCC1CCC(C(=O)N(CCCC)c2c(N)n(CCCC)c(=O)[nH]c2=O)CC1 (stereo not given), the inhibition is reported as -9.54% (inactive).
With Clc1nc(CN2CCOCC2)nc2sc3c(c12)CCC3 the inhibition was 6.4% (inactive).
With CC1CCc2c(sc3nc(CN4CCOCC4)nc(N4CCc5ccccc5C4)c23)C1 (stereo not given) the inhibition was 6.42% (inactive).
In the case of CCc1ccccc1Nc1nc(N)nc(CSCC(=O)c2cc(C)n(C)c2C)n1, the inhibition is reported as -11.5% (inactive).
For O=C(NCCCc1ccc(F)cc1)C1CCC(=O)N(CCCN2CCCC2=O)C1 (stereo not given), the inhibition was 11.4% (inactive).
With O=C1CC(Sc2nnc(-c3ccccc3)o2)C(=O)N1c1ccccc1 (stereo not given) the inhibition was -3.28% (inactive).
For O=C1OCCC1Sc1nnc(-c2ccccc2)o1 (stereo not given), the inhibition was -4.39% (inactive).
